Survival data for 98 molecules are collected here from PubChem BioAssay AID463173 (ICCB-Longwood Screening Facility, Harvard Medical School, 2010).

Molecules are shown by their SMILES. The campaign covered roughly 52,000 compounds. About 1,700 (3.3%) were called active. The entries come from a sample that favours actives as a whole. Values without a mark were called inactive. Cut-off read from the data, not from the text of the source: active = survival mostly below about 52% (no sharp cut-off); inactive = mostly above about 56%.

For the test, the system named is Wild type. Description: S. aureus survival, RN4220 and DeltatarO strains – OD600, teichoic acid synthesis inhibitors, primary screen (AID 463173). The following applies: S. aureus RN4220 wild type/DeltatarO growth, OD600, 18 h, hits give low values, screened at 18.75 µg/mL (by protocol).
For the molecule `COc1cc(NC(=O)Nc2nnc(N3CCCCCC3)s2)cc(OC)c1`, the survival is 78%.
Under `CNS(=O)(=O)c1cn(CC(=O)Nc2ccc(C)cc2C)cc1S(=O)(=O)NC` stands 121%.
For `CCC(CC)C(=O)Nc1cc(-c2cn3cccnc3n2)ccc1OC`, the survival is 117%.
On to `CCOc1ccccc1NC(=O)CSc1c(C)cnc2c1c(=O)n(C)c(=O)n2C`, for which the survival was 67%.
Next, `O=C(CCCCn1c(=O)c2ccccc2n(Cc2cccc(Cl)c2)c1=O)NCc1ccc2c(c1)OCO2`: 98%.
Next, `Cc1ccc2c(c1)sc1nc(=O)n(-c3ccc(Cl)c(Cl)c3)c(=O)n12`: -4% (active); `CCOC(=O)c1c(NC(=O)c2cc(Cl)ccc2Cl)sc2c1CCCC2`: 76%; `Cc1nn(C(=O)COc2ccc(Cl)cc2)c(C)c1Sc1ccccc1`: 88%.
Next, `Cc1cn2c(=O)cc(COc3ccc(NC(=O)c4cccc(F)c4)cc3)nc2s1`: 122%; `CCOC(=O)c1cnc2ccccc2c1NCCc1ccc(OC)c(OC)c1`: 53%; `Cn1c(=O)oc2cc(S(=O)(=O)N3CCCC(C(=O)NCCc4ccc(Cl)cc4)C3)ccc21` (stereo not drawn): 90%.
Consider `CCCCN1C(=O)C(O)(CC(=O)c2ccc(C)cc2C)c2cc(Br)ccc21` (stereo not drawn), for which the survival is 1% (active).
Take `CCCC(O)c1nc2ccccc2n1CCCOc1ccc(Cl)cc1` (stereo not drawn): the survival is 97%.
Next, `Cc1ccc(C(=O)Nc2ccc(-c3nc4ccccc4s3)cc2C)cc1C`: 73%.
Regarding `COCCNC(=O)c1cc(-c2cccc(Cl)c2)on1`, the survival was 136%.
Next, `C=Cc1ccc(Cn2c(=O)cc(C)c3c(C)nn(-c4ccccc4)c32)cc1`: -1% (active); `Cc1ccc(Cn2c(=N)n(CC(=O)c3ccccc3)c3ccccc32)cc1`: 107%.
Regarding `CC(C)N(Cc1nc(-c2ccc(Cl)cc2)no1)C(=O)c1ccco1`, the survival was 76%.
For the molecule `CCc1ccc(CNC(=O)c2cc3cc(S(=O)(=O)N4CCCCC4)ccc3n2C)cc1`, the survival is 47%.
Take `O=C(Nc1ccc(C(=O)N2CCN(c3ccc(Cl)cc3)CC2)cc1)c1nsc2ccccc12`: the survival is 81%.
`COc1ccc(CNCCNC(=O)c2cccs2)c(OC)c1OC`: the survival was 108%.
With `Cc1ccc(C)c(N2CCN(c3cc(C)nc4c(-c5ccc(Cl)cc5)c(C)nn34)CC2)c1`, the survival is 96%.
Regarding `COc1ccc(Cl)cc1NC(=O)c1cc2c(s1)-c1ccccc1OC2`, the survival was 80%.
Next, `O=C(CSc1nc2c(c(=O)[nH]1)CCC2)Nc1cc(C(F)(F)F)ccc1Cl`: 85%; `O=C(Cn1nnc(-c2ccccc2)n1)N1CCCCC1`: 109%.
For the molecule `COc1ccc(NC(=O)c2ccco2)cc1NC(=O)c1cc(Cl)ccc1OC`, the survival is 65%.
For the molecule `O=C(NCCc1ccccc1)C1CCN(c2ncnc3c2nc2n3CCCCC2)CC1`, the survival is -4% (active).
Under `COc1cccc2cc(C(=O)Nc3ccc(CC(=O)O)cc3)c(=O)oc12` stands 73%; under `CCOc1ccc(-c2c(C)nn3c(C)c(C(=O)NC(C)c4ccccc4)cnc23)cc1OCC` (stereo not drawn), 75%.
Under `Cc1cccc(N2CCN(c3nc4ccccc4c4nnc(C)n34)CC2)c1C` stands 98%; under `CCOC(=O)CSc1ccc2nnc(CCNS(=O)(=O)c3ccccc3)n2n1`, 87%; under `Cc1ccc(-n2nc(C)c3nc(CCC(=O)Nc4cccc(F)c4)c(=O)n(C)c32)cc1`, -6% (active).
Regarding `CCC(=O)Nc1ccc(-c2nc3ccc(NC(=O)CC)cc3[nH]2)cc1`, the survival is 113%.
Under `CC(C)NC(=O)C1CCCN(c2ncnc3c2nc2n3CCCCC2)C1` (stereo not drawn) stands 73%; under `CCOc1ccc(CNS(=O)(=O)c2c(C(=O)N3CCC(C)CC3)c(C)n(C)c2C)cc1OC`, 71%; under `COc1cccc(CCNC(=O)c2cnc3sc(N4CCCCCC4)nn3c2=O)c1`, 80%.
On to `Cc1ccc(-c2nc(SCc3ccc(Br)cc3)n3[nH]c(=O)cc3n2)cc1`, for which the survival was 10% (active).
Next, `Cc1sc2c(c1C)c(=O)n(Cc1ccccc1)c(=O)n2CC(=O)N(C)c1ccccc1`: 89%; `Cc1cccc(OCC(=O)N(Cc2cccc(Cl)c2)Cc2ccco2)c1C`: 85%; `CCOc1ccc(C(=O)Nc2nnc(SCc3cc(=O)n4ccccc4n3)s2)cc1`: 69%.
Next, `CCc1ccc(NC(=O)Cn2c(=O)n(CC3CCCO3)c(=O)c3cc(OC)c(OC)cc32)cc1` (stereo not drawn): 68%; `Cc1ccc(CCNC(=O)Cn2c(-c3cccs3)cc3ccccc32)cc1`: 119%.
Take `Cc1ccc(NC(=O)CSc2ncc3c(n2)-c2ccc(Cl)cc2N(C)S3(=O)=O)cc1F`: the survival was 69%.
Under `CSc1ccc(-c2nc3cccc(C)n3c2Nc2ccc(Cl)cc2)cc1` stands 101%.
With `COc1ccccc1N1CCN(C(=O)c2cc(-c3ccccc3O)on2)CC1`, the survival was 66%.
In the case of `Cc1ccc(S(=O)(=O)N2CCN(Cc3cc(=O)n4nc(-c5ccccc5Cl)sc4n3)CC2)cc1`, the survival is 64%.
Take `O=C(Nc1ccc(F)cc1)N1CCN(C(=O)c2nsc3ccccc23)CC1`: the survival is 14% (active).
Next, `Cc1ccc2oc(=O)c(-c3nc(-c4cccs4)no3)cc2c1`: 94%; `O=C(NCC1CCN(Cc2cccc(Cl)c2)CC1)Nc1ccc(F)c(Cl)c1`: 14% (active); `CSc1nc(Nc2cccc(C)c2)c(C#N)c(-c2ccccc2)n1`: 104%.
Take `Cc1ccc2onc(CC(=O)Nc3cccc(C(F)(F)F)c3)c2c1`: the survival was 92%.
For `Cc1cc(-n2c(C)nc3ccccc3c2=O)ccc1NC(=O)c1ccc([N+](=O)[O-])cc1`, the survival is 82%.
Next, `Cc1ccccc1Nc1c(-c2ccc(Cl)s2)nc2c(C)cccn12`: 69%.
Next, `COc1ccc(CCNC(=O)Cn2nc(C)n3c(cc4occc43)c2=O)cc1OC`: 86%.
Next, `N#C/C(=C\c1ccc(F)cc1)c1nc(-c2ccc(-c3ccccc3)cc2)cs1`: 74%; `CCn1c(O)c(/C=C/c2nc3ccccc3n2CC)sc1=S`: 108%.
As to `CCc1ccc(OC(C)C(=O)Nc2c(C(=O)c3ccccc3)oc3ccccc23)cc1` (stereo not drawn), the survival is 13% (active).
Consider `CCc1noc(-c2ccc(N3CCC(C)CC3)c([N+](=O)[O-])c2)n1`, for which the survival is 93%.
Under `Cc1ccc(N2CCN(c3nc4ccc(C(=O)c5ccccc5)cc4n4cnnc34)CC2)c(C)c1` stands 72%.
For `Cc1cn2c(=O)cc(COc3ccccc3NC(=O)c3ccc(Cl)cc3)nc2s1`, the survival is 85%.
Under `N#Cc1c(C(F)(F)F)cc(-c2cccs2)nc1SCC(=O)Nc1ccc(Cl)cc1` stands 78%; under `Cc1cccc(-c2nc(CN3CCCC(C(=O)N4CCN(c5cc(Cl)ccc5C)CC4)C3)c(C)o2)c1` (stereo not drawn), 75%; under `Cc1cccc(N2CCN(C(=O)c3cnn(-c4ccc(F)cc4F)c3C3CCN(C(=O)OC(C)(C)C)CC3)CC2)c1C`, 99%.
Turning to `COc1ccc(OCC(=O)Nc2cc(-c3nc4ccccc4o3)ccc2Cl)cc1`, the survival was 104%.
On to `COc1ccc(C)cc1NC(=O)c1cc2c(s1)-c1ccccc1SC2`, for which the survival is 46%.
Take `Cc1ccc(-c2nnc(SCc3ccccc3C)o2)cc1`: the survival was -4% (active).
Consider `CCc1ccc(C(=O)CC2(O)C(=O)N(CCc3ccccc3)c3ccc(Cl)cc32)cc1` (stereo not drawn), for which the survival is 5% (active).
Take `Cc1ccc(Cl)cc1-n1c(CCC(=O)O)ccc1-c1cccs1`: the survival is 64%.
Turning to `CC1CCN(C(=O)CSc2c3c(nc4ccc(Cl)cc24)CCCC3)CC1`, the survival was -1% (active).
Next, `CC1=C(C(=O)OCC2CCCCC2)C(c2ccc(Cl)cc2Cl)CC(=O)N1` (stereo not drawn): 82%.
Next, `Cc1cc(C)cc(NC(=O)CSc2nncn3c2cc2occc23)c1`: 66%; `CCOC(=O)c1cnn(Cc2ccccc2)c1N`: 104%.
`CC(=O)Nc1ccc(C2Nc3c(C)cc(C)cc3-c3cc(C)nn32)cc1` (stereo not drawn): the survival was 141%.
Next, `COC(=O)/C=C1/C(=O)N(C(C)=O)c2ccccc21`: 108%; `CC1CCCCN1S(=O)(=O)c1ccc(NC(=O)C2COc3ccccc3O2)cc1` (stereo not drawn): 125%.
As for `Cc1ccc(OC(=O)c2cc(-c3ccc4c(c3)OCCO4)on2)c(C)c1`, the survival was -6% (active).
With `CCn1c(=O)cc(SCC(=O)NCc2ccc(F)cc2Cl)c2ccccc21`, the survival is 91%.
Under `CCOc1ccc(-n2c(=O)c3c(C)c(C)sc3n(Cc3ccc(C(C)(C)C)cc3)c2=O)cc1` stands 19% (active); under `CCOc1ccc(NC(=O)Cn2c(=O)n(Cc3ccccc3)c(=O)c3sc4ccccc4c32)cc1`, 78%.
With `CCCCN(CC)CCNC(=O)c1c(C)oc2ncnc(N3CCOCC3)c12`, the survival is 76%.
Next, `CCn1c2c(c(=O)n3ncc(C(=O)Nc4cc(Cl)ccc4OC)c13)CN(Cc1ccc(OC)cc1)CC2`: 72%.
Next, `COc1cccc(Nc2nc3ccc(C)cc3nc2-n2nc(C)cc2C)c1`: 82%; `CCOc1ccc(NC(=O)N2CCC(CN3CCC(C)CC3)CC2)cc1`: 127%; `CCc1nnc(SCc2cccc(Cl)c2)c2cc3sccc3n12`: 2% (active).
Take `COC(=O)c1cc(S(=O)(=O)N2CCN(c3ccc(OC)cc3)CC2)c[nH]1`: the survival was 85%.
On to `COc1ccccc1Cn1cc(C(=O)c2ccc(C)cc2)c(=O)c2cc(C)ccc21`, for which the survival is 121%.
With `COc1ccc(C2=C(C)C(=O)N(Cc3ccc(C(=O)NCc4ccccc4C)cc3)S2(=O)=O)cc1`, the survival is 66%.
Next, `CCOCCCn1c(SCC(=O)Nc2ccc(C)cc2)nc2ccccc2c1=O`: 83%.
Next, `CCOC(=O)c1cnc(-c2ccccc2)nc1Nc1ccc(C)cc1`: 111%; `Cc1nn(C(=O)c2ccccc2)c(C)c1Sc1ccc(Cl)cc1`: 6% (active).
For `CC(=O)N1N=C(N)SC1c1ccccc1` (stereo not drawn), the survival is 104%.
Under `Cc1ccccc1NS(=O)(=O)c1ccc2[nH]cc(C(=O)N3CCCCC3)c(=O)c2c1` stands 68%; under `Cc1ccc(-c2nc3c(c(SCc4ccc(Br)cc4)n2)Cc2c(CO)cnc(C)c2O3)cc1`, 81%; under `CCCCOC(=O)CSc1ncnc2sc3c(c12)CCC(C)C3` (stereo not drawn), 15% (active).
Next, `Cc1cc(N2CCN(c3cccc(C(F)(F)F)c3)CC2)n2nc(-c3ccccc3C)nc2n1`: 11% (active); `CCCCNc1nc2c(c(=O)n(Cc3ccc(Cl)cc3)c(=O)n2C)n1C`: 70%.
Next, `O=C(CSCc1cnn(-c2ccccc2)c1-n1cccc1)NCc1cccc(Cl)c1`: 91%.
With `CCC(Sc1ncnc2sc3c(c12)CCCC3)C(=O)OCC(C)C` (stereo not drawn), the survival is -3% (active).
